Reference: PubChem BioAssay (NCI)
This is part of a sample that, as a whole, favours compounds with a hit. Of some 79,000 tested, about 15% had one in any assay. The source made the active and inactive calls. Cut-off read from the data, not from the text of the source: active = growth inhibition above about 70%; inactive = the rest.

Key:
[1] = NCI Yeast Anticancer Drug Screen. Data for the rad52 strain (AID 147);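 note: 0% = growth of vehicle-treated control cultures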; settings: S. cerevisiae rad52 mutant growth inhibition, hits give high values
Procedure, shortened: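 Read-out: growth inhibition versus vehicle-treated controls. Cells were a DNA repair-deficient yeast strain treated with compounds.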

[2] = NCI Yeast Anticancer Drug Screen. Data for the wt1 strain (AID 149);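 note: 0% = growth of vehicle-treated wt1 cultures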; settings: S. cerevisiae wt1 strain (SPY 50644) growth inhibition, hits give high values
Procedure, shortened: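 Yeast wt1 strain exposed to compounds; growth inhibition measured relative to vehicle-treated controls.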

[3] = NCI Yeast Anticancer Drug Screen. Data for the rad50EPP+ strain (AID 151);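 note: 0% = growth of vehicle-treated control cultures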; settings: S. cerevisiae rad50 mutant strain, hits give high values
Procedure, shortened: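 Growth inhibition read against vehicle controls in rad50EPP+ yeast, a strain altered in DNA damage repair, after compound exposure.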

[4] = NCI Yeast Anticancer Drug Screen. Data for the mgt1 strain (AID 153); settings: S. cerevisiae mgt1 mutant growth inhibition, hits give high values
Procedure, shortened: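 mgt1 yeast grown with test compound; read-out is growth inhibition versus vehicle-treated cultures.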

[5] = NCI Yeast Anticancer Drug Screen. Data for the rad50 strain (AID 155);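 note: 0% = growth of vehicle-only cultures of the same strain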; settings: S. cerevisiae rad50 strain growth inhibition, hits give high values
Procedure, shortened: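 Yeast carrying a defined DNA repair defect were exposed to test compounds, and growth was compared with vehicle-treated controls to give percent inhibition.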

[6] = NCI Yeast Anticancer Drug Screen. Data for the mec2-1 strain (AID 157); settings: S. cerevisiae mec2-1 strain, hits give high values
Procedure, shortened: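 Yeast mec2-1 mutant treated with compound. Readout: growth inhibition vs vehicle controls.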

[7] = NCI Yeast Anticancer Drug Screen. Data for the rad14 strain (AID 159);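 note: 0% = growth of vehicle-treated control cultures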; settings: S. cerevisiae rad14 strain growth inhibition, hits give high values
Procedure, shortened: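 Yeast cells carrying a defined DNA-repair defect were exposed to compounds, and growth inhibition was calculated relative to vehicle-treated control cultures.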

[8] = NCI Yeast Anticancer Drug Screen. Data for the sgs1 mgt1 strain (AID 161);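 note: 0% = growth of cultures given vehicle only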; settings: S. cerevisiae sgs1 mgt1 strain, hits give high values
Procedure, shortened: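 Test agents were incubated with a DNA-repair-mutant yeast strain. Growth was then read and compared against vehicle-treated controls.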

[9] = NCI Yeast Anticancer Drug Screen. Data for the cln2 rad14 strain (AID 165);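 note: 0% = growth equal to vehicle treated cultures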; settings: S. cerevisiae cln2 rad14 strain, hits give high values
Procedure, shortened: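 cln2 rad14 yeast strain; compound exposure; growth inhibition read vs vehicle controls.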

[10] = NCI Yeast Anticancer Drug Screen. Data for the bub3 strain (AID 167); settings: S. cerevisiae bub3 mutant strain, hits give high values
Procedure, shortened: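 Compounds were applied to a genetically altered yeast strain carrying a cell-cycle control defect. Growth inhibition was scored against vehicle-treated controls.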

[11] = NCI Yeast Anticancer Drug Screen. Data for the wt2 strain (AID 169);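 note: 0% = growth of vehicle-treated yeast cultures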; settings: S. cerevisiae wt2 strain growth inhibition, hits give high values
Procedure, shortened: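 Read-out: growth inhibition versus vehicle-treated control cultures after compound exposure of the yeast strain.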

[12] = NCI Yeast Anticancer Drug Screen. Data for the mlh1 strain (AID 171);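 note: 0% = growth of vehicle-treated control cultures of the same strain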; settings: S. cerevisiae mlh1 strain growth inhibition, hits give high values
Procedure, shortened: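 Read-out: growth inhibition versus vehicle controls. Strain: engineered yeast with a defined DNA repair or cell cycle defect, compound-treated.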

[13] = NCI Yeast Anticancer Drug Screen. Data for the sgs1 strain (AID 173);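 note: 0% = growth of vehicle-only control cultures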; settings: S. cerevisiae sgs1 mutant, hits give high values
Procedure, shortened: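 Read-out: yeast growth inhibition relative to vehicle controls, following compound exposure of a strain with a defined DNA repair/cell cycle alteration.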

[14] = NCI Yeast Anticancer Drug Screen. Data for the mlh1 rad18 strain (AID 175); settings: S. cerevisiae mlh1 rad18 strain growth inhibition, hits give high values
Procedure, shortened: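 Yeast w/ defined DNA-repair lesions; compound exposure; growth vs vehicle controls → % inhibition.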

[15] = NCI Yeast Anticancer Drug Screen. Data for the rad18 strain (AID 177); settings: S. cerevisiae rad18 mutant growth inhibition, hits give high values
Procedure, shortened: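 Readout: growth inhibition vs vehicle controls. Cells: genetically altered yeast strain, DNA repair defect.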

[16] = at 5.0 µM (retest, dose inferred, filed as 0.5)
[17] = at 50.0 µM (retest, dose inferred, filed as 5.0)

Measured: growth inhibition

CSC(=S)N/N=C(\C)c1cccc(C)n1
active: [1]; at 100.0 µM 97% | [2]; at 100.0 µM 99% | [3]; at 100.0 µM 98% | [4]; at 100.0 µM 98% | [5]; at 33.0 µM 93% | [5]; [17] 99% | [5]; at 50.0 µM 99.4% | [5]; at 100.0 µM 98% | [6]; [17] 99% | [6]; at 50.0 µM 99.4% | [6]; at 100.0 µM 98% | [7]; at 100.0 µM 98% | [8]; [17] 99% | [8]; at 50.0 µM 99.3% | [9]; [17] 98% | [9]; at 50.0 µM 99.2% | [10]; [17] 99% | [10]; at 50.0 µM 99.2% | [10]; at 100.0 µM 98% | [11]; at 100.0 µM 99% | [12]; at 100.0 µM 99% | [13]; at 100.0 µM 99% | [14]; [17] 99% | [14]; at 50.0 µM 99.2% | [15]; at 33.0 µM 75% | [15]; at 100.0 µM 96%
inactive: [1]; at 1.2 µM -3% | [1]; at 3.7 µM -5% | [1]; at 11.0 µM -8% | [1]; at 33.0 µM 47% | [2]; at 1.2 µM -4% | [2]; at 3.7 µM -7% | [2]; at 11.0 µM -4% | [2]; at 33.0 µM 19% | [3]; at 1.2 µM -3% | [3]; at 3.7 µM -3% | [3]; at 11.0 µM -3% | [3]; at 33.0 µM 5% | [4]; at 1.2 µM -7% | [4]; at 3.7 µM -11% | [4]; at 11.0 µM -10% | [4]; at 33.0 µM 39% | [5]; at 1.2 µM -4% | [5]; at 3.7 µM 2% | [5]; [16] -6% | [5]; at 11.0 µM 11% | [6]; at 1.2 µM -6% | [6]; at 3.7 µM -13% | [6]; [16] 28% | [6]; at 11.0 µM -10% | [6]; at 33.0 µM 62% | [7]; at 1.2 µM -8% | [7]; at 3.7 µM 6% | [7]; at 11.0 µM -5% | [7]; at 33.0 µM 44% | [8]; [16] 23% | [9]; [16] 59% | [10]; at 1.2 µM -14% | [10]; at 3.7 µM -20% | [10]; [16] 19% | [10]; at 11.0 µM 9% | [10]; at 33.0 µM 34% | [11]; at 1.2 µM -6% | [11]; at 3.7 µM -6% | [11]; at 11.0 µM -5% | [11]; at 33.0 µM 63% | [12]; at 1.2 µM -11% | [12]; at 3.7 µM -1% | [12]; at 11.0 µM -6% | [12]; at 33.0 µM 29% | [13]; at 1.2 µM -3% | [13]; at 3.7 µM -5% | [13]; at 11.0 µM -4% | [13]; at 33.0 µM 57% | [14]; [16] 20% | [15]; at 1.2 µM -5% | [15]; at 3.7 µM -5% | [15]; at 11.0 µM 10%

CC(C)(Br)C(=O)/C=C/c1ccc(Cl)c(Cl)c1
active: [5]; at 50.0 µM 87.4% | [10]; at 50.0 µM 78.9% | [14]; [17] 78% | [14]; at 50.0 µM 82.8%
inactive: [1]; at 1.2 µM 2% | [1]; at 3.7 µM 3% | [1]; at 11.0 µM -1% | [1]; at 33.0 µM 2% | [1]; at 100.0 µM -4% | [2]; at 1.2 µM -2% | [2]; at 3.7 µM -1% | [2]; at 11.0 µM -3% | [2]; at 33.0 µM 0% | [2]; at 100.0 µM 1% | [3]; at 1.2 µM 4% | [3]; at 3.7 µM 3% | [3]; at 11.0 µM 3% | [3]; at 33.0 µM 3% | [3]; at 100.0 µM 3% | [4]; at 1.2 µM -4% | [4]; at 3.7 µM 0% | [4]; at 11.0 µM -1% | [4]; at 33.0 µM 0% | [4]; at 100.0 µM 0% | [5]; at 1.2 µM 4% | [5]; at 3.7 µM 3% | [5]; [16] 17% | [5]; at 11.0 µM 1% | [5]; at 33.0 µM 4% | [5]; [17] 64% | [5]; at 100.0 µM 4% | [6]; at 1.2 µM -1% | [6]; at 3.7 µM 1% | [6]; [16] 16% | [6]; at 11.0 µM -1% | [6]; at 33.0 µM 1% | [6]; [17] 49% | [6]; at 50.0 µM 48.2% | [6]; at 100.0 µM -1% | [7]; at 1.2 µM 4% | [7]; at 3.7 µM 2% | [7]; at 11.0 µM 1% | [7]; at 33.0 µM 2% | [7]; at 100.0 µM 3% | [9]; [16] 7% | [9]; [17] 28% | [9]; at 50.0 µM 52% | [10]; at 1.2 µM -2% | [10]; at 3.7 µM -3% | [10]; [16] 7% | [10]; at 11.0 µM -2% | [10]; at 33.0 µM -1% | [10]; [17] 56% | [10]; at 100.0 µM -2% | [11]; at 1.2 µM -5% | [11]; at 3.7 µM -10% | [11]; at 11.0 µM -12% | [11]; at 33.0 µM -10% | [11]; at 100.0 µM -8% | [12]; at 1.2 µM -2% | [12]; at 3.7 µM -1% | [12]; at 11.0 µM -2% | [12]; at 33.0 µM 1% | [12]; at 100.0 µM 3% | [13]; at 1.2 µM -1% | [13]; at 3.7 µM -3% | [13]; at 11.0 µM 12% | [13]; at 33.0 µM 7% | [13]; at 100.0 µM 17% | [14]; [16] 27% | [15]; at 1.2 µM 3% | [15]; at 3.7 µM 6% | [15]; at 11.0 µM 3% | [15]; at 33.0 µM 7% | [15]; at 100.0 µM 50%

CCCN(CCC)CC(O)c1cc(-c2ccc(Cl)cc2)nc2c(C)c(Cl)ccc12 (stereo not drawn)
active: [1]; at 11.0 µM 98% | [1]; at 33.0 µM 96% | [1]; at 100.0 µM 93% | [2]; at 11.0 µM 98% | [2]; at 33.0 µM 98% | [2]; at 100.0 µM 97% | [3]; at 11.0 µM 85% | [3]; at 33.0 µM 96% | [3]; at 100.0 µM 96% | [4]; at 11.0 µM 99% | [4]; at 33.0 µM 98% | [4]; at 100.0 µM 96% | [5]; at 11.0 µM 98% | [5]; at 33.0 µM 96% | [5]; [17] 95% | [5]; at 50.0 µM 98.4% | [5]; at 100.0 µM 93%
inactive: [1]; at 1.2 µM -2% | [1]; at 3.7 µM 2% | [2]; at 1.2 µM -1% | [2]; at 3.7 µM -3% | [3]; at 1.2 µM -2% | [3]; at 3.7 µM 1% | [4]; at 1.2 µM -2% | [4]; at 3.7 µM -3% | [5]; at 1.2 µM -3% | [5]; at 3.7 µM 7% | [5]; [16] 34% | [6]; at 1.2 µM -6% | [6]; at 3.7 µM -8%
